Screening results: PubChem, several laboratories
Shown are actives, neighbours in structure and some others; about 2.9% of the full set was active somewhere.
PG9 Ab binder – small molecules binding HIV-1 gp120 antibody PG9 | TR-FRET gp120-PG9 antibody binding | inhibition, % at 6.7 µM | hit rate 0.43% among 360,000 | AID 624416; in the data active = inhibition above about 8.5%
EP2 mod – EP2 receptor (human) modulation; P43116; EP2-expressing cells, cAMP HTRF FRET, PGE2 co-stimulation; hit rate 0.83% among 260,000; AID 940; induction, % at 25 µM;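 active = compounds whose cAMP rise, as percent of the full-agonist control response, exceeds 60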;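 note: rat C6 glioma line stably carrying human EP2 under a CMV promoter; the protocol text gives 20 µM as final concentration; 100% = response of wells given 1 µM PGE2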
SKN-1 inh – inhibitors of C. elegans SKN-1; inhibition, % at 21.8 µM; C. elegans VP596 Pgst-4::GFP/RFP ratio, acrylamide-induced, 24 h; hit rate 0.49% among 360,000;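 active = interference check ratio from 0.5 to 1.5 plus GFP to RFP signal ratio inhibition reaching or exceeding a fixed threshold, cut at about 30% in these data, passing the limit was not always enough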
EP2 antag – EP2 receptor (human) inhibition; hit rate 0.52% among 260,000; C6 glioma cells expressing human EP2, cAMP TR-FRET; cells stimulated with saturating PGE2; P43116; AID 1422; inhibition, % at 25 µM;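 active = percent inhibition above 40 after rounding to a whole number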;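 note: rat C6 glioma host cells with rolipram phosphodiesterase inhibitor present; the protocol text gives 20 µM as final concentration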
NR1D1 modulator – modulators of human Rev-erb alpha DNA binding. P20393. Rev-erbα–FITC-DNA binding, fluorescence polarization, 90 min. activity, % at 10 µM. hit rate 0.79% among 370,000;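 active = activity above about 14%, limit read from the data; passing the limit was not always enough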;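 note: 0% = DMSO wells with 35 nM protein and 100% = DMSO wells with 750 nM protein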
Target sequence (P20393 whole entry, looked up): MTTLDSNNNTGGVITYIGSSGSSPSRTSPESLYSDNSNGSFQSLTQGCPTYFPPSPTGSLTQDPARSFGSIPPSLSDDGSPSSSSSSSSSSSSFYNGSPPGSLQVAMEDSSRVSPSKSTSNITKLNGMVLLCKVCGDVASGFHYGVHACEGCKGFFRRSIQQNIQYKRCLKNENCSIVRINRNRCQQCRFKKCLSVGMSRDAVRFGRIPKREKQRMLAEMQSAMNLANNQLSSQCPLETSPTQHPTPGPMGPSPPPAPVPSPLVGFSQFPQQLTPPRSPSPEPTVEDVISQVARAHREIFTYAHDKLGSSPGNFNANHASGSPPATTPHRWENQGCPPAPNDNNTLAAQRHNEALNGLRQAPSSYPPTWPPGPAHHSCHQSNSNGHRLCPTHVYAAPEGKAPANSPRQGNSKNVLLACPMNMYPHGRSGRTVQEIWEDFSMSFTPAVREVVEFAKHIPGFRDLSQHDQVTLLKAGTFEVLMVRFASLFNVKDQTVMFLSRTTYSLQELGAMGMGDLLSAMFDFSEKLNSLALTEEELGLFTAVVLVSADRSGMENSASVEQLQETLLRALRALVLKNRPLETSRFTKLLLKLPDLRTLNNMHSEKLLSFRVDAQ
RAM network inh – blocks the yeast RAM network | inhibition, % at 50 µM | hit rate 1.8% among 190,000 | AID 868 | S. cerevisiae dse1pr::URA3 reporter, 5-FOA growth OD615, 2 d; analog-sensitive cbk1-as2 kinase mutant strain;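 active = inhibition above a set limit, 3 SD over mean compound inhibition, cut at about 8.4% in these data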;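 note: 0% = DMSO-only wells with no growth and 100% = 10 µM 1-NA-PP1 full growth; inhibition rescues growth on 5-FOA so higher OD means more RAM inhibition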
EP2 cAMP induct – human EP2 receptor cAMP induction, negative in counter-screens | C6 glioma EP2 cells, cAMP HTRF induction; plus low (about EC15) PGE2 agonist | calls only at 20 µM (by protocol) | hit rate 47% among 1,300 | shares compounds with EP2 mod;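 active = cAMP induction above 50% in the main assay while under 30% in all four parallel counter assays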;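 note: rat C6 glioma cells stably expressing human EP2 receptor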
* hit, by the source's call; i = inactive; . = no result given; + = active, no number.

SMILES	PG9 Ab binder	EP2 mod	SKN-1 inh	EP2 antag	NR1D1 modulator	RAM network inh	EP2 cAMP induct
COc1ccc(-n2c(COc3cccc4ccccc34)nnc2SCC#N)cc1	-1	7	-12	10	2	6	i
O=C(c1ccncc1)N1N=C(c2ccc(Br)cc2)CC1c1ccccc1O (stereo not drawn)	-3	.	31	.	4	.	.
CC(=O)Nc1ccc(NC(=O)CNC(=O)c2sc3ccccc3c2Cl)cc1	0	.	-1	.	-7	.	.
COc1ccc(-c2ccc(=O)n(C3CCN(S(C)(=O)=O)CC3)n2)cc1F	.	-17	.	.	.	.	.
c1ccc(-c2cc(-c3ccncc3)nc3ccc4ccccc4c23)cc1	-3	99*	11	5	20	5	+
O=C(Nc1ccccc1N1CCCCC1)c1cccc([N+](=O)[O-])c1	-2	51	-3	3	-3	3	+
CN1C(=O)/C(=C/c2ccccc2OCc2cccc(F)c2)N(C)C1=S	-1	70*	6	11	5	7	+
Cc1ncc(-c2ccncc2)c(C2CCCN(C(=O)N3CCCCC3)C2)n1 (stereo not drawn)	.	-44	.	.	.	.	.
Cc1ccccc1NC(=O)/C(=C/c1ccccc1)c1ccccc1	-1	67*	16	13	-3	5	+
CCOc1ccccc1NC(=O)CSc1nc2ccc(C)cc2cc1CC	.	58	.	13	.	.	.
CSc1ncc2c(n1)-c1cc(C)ccc1SC2	-2	78*	28	13	15	4	+
CC(C)OC(=O)c1c(NC(=O)CCn2nnc3ccccc32)sc2c1CCCC2	0	53	-16	11	0	9.5*	i
C=C1CCC2C(CC2(C)C)C(=C)CC/C1=N/O (stereo not drawn)	.	55	.	15	.	.	i
O=C(CC(Sc1ccccc1)c1cccs1)c1ccco1 (stereo not drawn)	-1	89*	8	12	13	1	i
CCCn1cnc2sc(CC)cc2c1=O	-1	50	7	8	5	3	i
Cn1c(=O)c(NC2CCCCC2)c2c3c(cccc31)C(=O)c1ccccc1-2	-2	65*	-55	3	11	6	+
C=CCC(=O)OCCCCCCOc1ccc(C(=O)O)cc1	0	67*	10	7	-1	2	i
CCOC(=O)/C(C#N)=C1/C=CN(C)C(C)=N1	-1	25	7	8	5	1	.
c1ccc(-c2noc(CN3CCN(C(c4ccccc4)c4ccccc4)CC3)n2)cc1	-1	57	15	6	5	1	i
COc1ccc(-n2ncc3c(SCC(=O)OC4CCCCC4)ncnc32)cc1	.	43	.	14	.	.	.
COc1ccc(CNC(=O)CSc2ccc(-c3nc4cc(C)c(C)cc4[nH]3)cn2)cc1	.	-35	.	17	.	.	.
O=C(CN1CCN(Cc2ccc3c(c2)OCO3)CC1)Nc1ccc2c(c1)OCO2	-1	13	-5	11	0	1	.
O=C(Nc1nc2ccc(F)cc2s1)c1ccc(Cl)cc1	.	-6	.	11	.	.	.
Cc1noc(C)c1C(=O)Nc1sc2c(c1C(N)=O)CCCCC2	0	-10	1	8	-1	.	.
Cc1oc(-c2ccccc2)cc1C(=O)Nc1cccc(/C=C/C(=O)O)c1	-2	92*	2	9	4	5	+
CCOC(=O)c1cnc(SC)nc1Sc1ccccc1Cl	-1	73*	12	7	5	1	i
C=CCOc1ccc2c(c1)C(=NO)c1cc(OCC=C)ccc1-2	0	83*	14	8	0	8	+
Cc1cccc2cc(CN(Cc3cccs3)C3(c4nnnn4C4CCCC4)CCCC3)c(=O)[nH]c12	1	66*	30	13	-1	3	i
C(=N\N1CCN(C2c3ccccc3-c3ccccc32)CC1)/c1cccnc1	0	74*	5	15	-1	0	i
